The source of these data is PubChem BioAssay (EPA / NIEHS).

Where “and” joins values, the source holds several entries; their conditions need not be identical. Equal entries are not always repeated. Results filed as inconclusive are left out. Where a structure was tested more than once in an assay, its records may differ in their call. Calls of active or inactive are those of the source. The calls were made as follows, unless noted: active = hit-call score of the fitted dose curve at least 0.9, where 1 is the maximum; inconclusive = response in the unintended direction; inactive = score below 0.9.

Read-out in the first test: X-box binding protein 1 (XBP1), XBP1 (gene 7494)
In words: LTEA_HepaRG_XBP1: Life Technologies and Expression Analysis (LTEA) Assay for X-box binding protein 1 (XBP1) using HepaRG (AID 2283540; active = hit-call score of the fitted dose curve at least 0.9, where 1 is the maximum; inactive = score below 0.9). The conditions noted are these: mRNA level, 48 h; actives raise or lower the signal. In short, it runs like this:
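XBP1 transcript by qRT-PCR (housekeeping-normalized: ACTB, GAPDH, POLR2A) after 48 h chemical treatment of HepaRG cells, 8-point half-log series topping at 100 uM, vehicle 0.5% DMSO. Gain and loss of signal fitted relative to DMSO.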
Regarding `O=C(O)C(F)(F)C(F)(F)C(F)(F)C(F)(F)C(F)(F)F`, the compound was called inactive.
As for `ClC1=C(Cl)[C@]2(Cl)[C@@H]3[C@H]4C[C@H]([C@@H]5O[C@H]45)[C@@H]3[C@@]1(Cl)C2(Cl)Cl`, the compound was classed as inactive.
Same read-out and setting: the result for `Cc1ccc(O)c(C)c1` reads “inactive”; that for `CCC(C)(CC)c1cc(NC(=O)c2c(OC)cccc2OC)on1`, “inactive”; that for `O=C(N[C@H]1CN2CCC1CC2)c1cc2ccoc2cn1`, “inactive”.
`COc1ccc(O)c(C(C)(C)C)c1`: the compound was classed as inactive.

Read-out in the next test: not listed separately
Put plainly: LTEA_HepaRG_LDH_cytotoxicity: Cytotoxicity Assessment in the Life Technologies and Expression Analysis (LTEA) Assay (AID 2283563).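 As to AC50: LDH activity released into spent culture medium as a marker of cell death.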
Conditions: not given
In short, it runs like this: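 LDH release into culture medium read after 48 h chemical treatment of HepaRG cells. Duplicate wells, eight-point half-log series topping at 100 uM, 0.5% DMSO vehicle and baseline.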
On to `Clc1ccc(C(Cl)(Cl)Cl)cc1`, for which the call was inactive.
Take `CCCCCCCCCc1ccc(O)cc1`: the call was inactive.
For orientation: AC50 means the midpoint of the concentration-response curve, whichever way the signal moves. For the compound `NS(=O)(=O)C(F)(F)C(F)(F)C(F)(F)C(F)(F)C(F)(F)C(F)(F)C(F)(F)C(F)(F)F`, the AC50 is 31.4 µM (active).
`CC(C)(O)C(=O)Nc1ccc([N+](=O)[O-])c(C(F)(F)F)c1`: the compound was called inactive.
As to `O=C(O)C(F)(F)C(F)(F)C(F)(F)C(F)(F)C(F)(F)F`, the call was inactive.
Same read-out and setting: the result for `O=S(=O)(O)C(F)(F)C(F)(F)C(F)(F)C(F)(F)F` reads “inactive”; that for `ClC1=C(Cl)[C@]2(Cl)[C@@H]3[C@H]4C[C@H]([C@@H]5O[C@H]45)[C@@H]3[C@@]1(Cl)C2(Cl)Cl`, “inactive”; that for `Cc1cc2c3c(c1)C(c1ccccc1)=N[C@@H](NC(=O)c1ccncc1)C(=O)N3CC2`, “inactive”.
The same measure, in the same setting: the result for `N#Cc1ccc(N(CC(N)=O)CC(F)(F)F)cc1C(F)(F)F` reads “inactive”.
As to `Cc1ccc(O)c(C)c1`, the result was inactive.
Regarding `CCCN(CCC)N=O`, the outcome was inactive.
As to `CN(C)c1nc(=O)n(C2CCCCC2)c(=O)n1C`, the result was inactive.
On to `COS(=O)(=O)OC`, for which the call was inactive.
Take `CCCCCCOC(=O)c1ccccc1C(=O)OCCCCCC`: the compound was called inactive.
`O=C(O)C(F)(F)C(F)(F)C(F)(F)C(F)(F)C(F)(F)C(F)(F)C(F)(F)C(F)(F)C(F)(F)F`: the half-maximal activity concentration (AC50) was 63.4 µM (active).
On the same count and under the same terms, under `CO/C=C(/C(=O)OC)c1ccccc1COc1cccc(C(F)(F)F)n1` stands 21.2 µM (active).
Regarding `CCC(C)(CC)c1cc(NC(=O)c2c(OC)cccc2OC)on1`, the compound was classed as inactive.
For the compound `CC#Cc1cc(C)nc(Nc2ccccc2)n1`, the half-maximal activity concentration (AC50) was 59.9 µM (active).
On to `C[C@]12CCC(=O)C=C1CC[C@@H]1[C@@H]2CC[C@@]2(C)[C@H]1CC[C@]2(C)O`, for which the AC50 is 74 µM (active).
For `ClC1=C(Cl)[C@]2(Cl)[C@@H]3[C@@H]4C[C@@H]([C@H]5O[C@@H]45)[C@@H]3[C@@]1(Cl)C2(Cl)Cl`, the call was inactive.
`CCOP(=S)(OCC)SCSC(C)(C)C`: the compound was called inactive.
Regarding `CCC(=O)O[C@H]1CC[C@H]2[C@@H]3CCC4=CC(=O)CC[C@]4(C)[C@H]3CC[C@]12C`, the compound was classed as inactive.
Consider `CC(c1ccc(O)cc1)(c1ccc(O)cc1)c1ccc(O)cc1`, for which the half-maximal activity concentration (AC50) is 76.5 µM (active).
Take `CCNc1nc(NC(C)C)nc(SC)n1`: the call was inactive.
The same measure, in the same setting: under `O=C(N[C@H]1CN2CCC1CC2)c1cc2ccoc2cn1` stands “inactive”; under `O=S(=O)(O)C(F)(F)C(F)(F)C(F)(F)C(F)(F)C(F)(F)C(F)(F)F`, “inactive”; under `COc1ccc(O)c(C(C)(C)C)c1`, “inactive”.
For `Cc1ccccc1[N+](=O)[O-]`, the call was inactive.
As to `CCOC(=O)C(O)(c1ccc(Cl)cc1)c1ccc(Cl)cc1`, the compound was classed as inactive.
In the case of `Oc1ccc(Cl)cc1Cl`, the outcome was inactive.

System in the next test: not listed separately
Put plainly: ATG_XTT_Cytotoxicity: Cytotoxicity Assessment in the Attagene TRANS-FACTORIAL HepG2 Assay (AID 2283584).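 As to AC50: cells exposed to compound for 24 h before reading; active means loss of viability signal versus DMSO baseline.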
Conditions: not given
A digest of the protocol: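 Viability endpoint from XTT after 24 h chemical exposure of reporter-transfected human HepG2 liver cells; signal loss fitted relative to DMSO negative control.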
Consider `Clc1ccc(C(Cl)(Cl)Cl)cc1`, for which the compound was called inactive.
As for `CCCCCCCCCc1ccc(O)cc1`, the AC50 was 151 µM (active) and the compound was called inactive.
`NS(=O)(=O)C(F)(F)C(F)(F)C(F)(F)C(F)(F)C(F)(F)C(F)(F)C(F)(F)C(F)(F)F`: the compound was classed as inactive.
As to `CC(C)(O)C(=O)Nc1ccc([N+](=O)[O-])c(C(F)(F)F)c1`, the compound was classed as inactive.
With `O=S(=O)(O)C(F)(F)C(F)(F)C(F)(F)C(F)(F)F`, the outcome was inactive.
On to `CCCN(CCC)N=O`, for which the outcome was inactive.
`OCC(O)CO`: the compound was classed as inactive.
Consider `CCCCCCOC(=O)c1ccccc1C(=O)OCCCCCC`, for which the result was inactive.
As to `O=C(O)C(F)(F)C(F)(F)C(F)(F)C(F)(F)C(F)(F)C(F)(F)C(F)(F)C(F)(F)C(F)(F)F`, the compound was called inactive.
On to `CO/C=C(/C(=O)OC)c1ccccc1COc1cccc(C(F)(F)F)n1`, for which the compound was called inactive.
Still for that read-out and setting: under `C[C@]12CCC(=O)C=C1CC[C@@H]1[C@@H]2CC[C@@]2(C)[C@H]1CC[C@]2(C)O` stands “inactive”; under `ClC1=C(Cl)[C@]2(Cl)[C@@H]3[C@@H]4C[C@@H]([C@H]5O[C@@H]45)[C@@H]3[C@@]1(Cl)C2(Cl)Cl`, “inactive”.
As for `CCOP(=S)(OCC)SCSC(C)(C)C`, the compound was classed as inactive.
On to `Sc1ccccc1`, for which the compound was classed as inactive.
On to `CCC(=O)O[C@H]1CC[C@H]2[C@@H]3CCC4=CC(=O)CC[C@]4(C)[C@H]3CC[C@]12C`, for which the outcome was inactive.
`CC(c1ccc(O)cc1)(c1ccc(O)cc1)c1ccc(O)cc1`: the compound was classed as inactive.
On the same count and under the same terms, the result for `O=S(=O)(O)C(F)(F)C(F)(F)C(F)(F)C(F)(F)C(F)(F)C(F)(F)F` reads “inactive”.
Turning to `COc1ccc(O)c(C(C)(C)C)c1`, the result was inactive.
Still for that read-out and setting: the result for `Cc1ccccc1[N+](=O)[O-]` reads “inactive”.
Take `CCOC(=O)C(O)(c1ccc(Cl)cc1)c1ccc(Cl)cc1`: the compound was called inactive.

System in the next test: not listed separately
In words: TOX21_p53_BLA_p2_viability: Viability Assessment in the Tox21 HCT-116 p53 Agonism Beta-lactamase Assay, Phase 2 (AID 2283591).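 Also: compound exposure lasted 16 h at 37 °C; actives lower the ATP signal meaning cytotoxicity.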
Conditions: not given
In short, it runs like this: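 HCT-116 p53-bla cells (4000/well) rested 5 h at 37C, then received compounds in DMSO (217-fold dilution) for 16 h at 37C, 5% CO2. After the CCF4 read, CellTiter-Glo was added; ATP luminescence was read after 30 min at room temperature.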
Turning to `Clc1ccc(C(Cl)(Cl)Cl)cc1`, the compound was classed as inactive.
As for `CCCCCCCCCc1ccc(O)cc1`, the compound was classed as inactive.
For the compound `NS(=O)(=O)C(F)(F)C(F)(F)C(F)(F)C(F)(F)C(F)(F)C(F)(F)C(F)(F)C(F)(F)F`, the compound was classed as inactive.
For `CC(C)(O)C(=O)Nc1ccc([N+](=O)[O-])c(C(F)(F)F)c1`, the call was inactive.
As for `O=S(=O)(O)C(F)(F)C(F)(F)C(F)(F)C(F)(F)F`, the compound was called inactive.
With `ClC1=C(Cl)[C@]2(Cl)[C@@H]3[C@H]4C[C@H]([C@@H]5O[C@H]45)[C@@H]3[C@@]1(Cl)C2(Cl)Cl`, the compound was called inactive.
As for `N#Cc1ccc(N(CC(N)=O)CC(F)(F)F)cc1C(F)(F)F`, the compound was classed as inactive.
Still for that read-out and setting: the result for `Cc1ccc(O)c(C)c1` reads “inactive”.
In the case of `CCCN(CCC)N=O`, the compound was classed as inactive.
On the same count and under the same terms, the result for `COS(=O)(=O)OC` reads “inactive”; that for `OCC(O)CO`, “inactive”.
On to `O=C(O)C(F)(F)C(F)(F)C(F)(F)C(F)(F)C(F)(F)C(F)(F)C(F)(F)C(F)(F)C(F)(F)F`, for which the compound was classed as inactive.
For the compound `CO/C=C(/C(=O)OC)c1ccccc1COc1cccc(C(F)(F)F)n1`, the result was inactive.
For `O=NN(c1ccccc1)c1ccccc1`, the outcome was inactive.
As to `CC#Cc1cc(C)nc(Nc2ccccc2)n1`, the outcome was inactive.
In the case of `C[C@]12CCC(=O)C=C1CC[C@@H]1[C@@H]2CC[C@@]2(C)[C@H]1CC[C@]2(C)O`, the outcome was inactive.
As for `ClC1=C(Cl)[C@]2(Cl)[C@@H]3[C@@H]4C[C@@H]([C@H]5O[C@@H]45)[C@@H]3[C@@]1(Cl)C2(Cl)Cl`, the outcome was inactive.
In the case of `CCOP(=S)(OCC)SCSC(C)(C)C`, the compound was called inactive.
For the compound `CCC(=O)O[C@H]1CC[C@H]2[C@@H]3CCC4=CC(=O)CC[C@]4(C)[C@H]3CC[C@]12C`, the half-maximal activity concentration (AC50) is 70.4 µM (active) and the outcome was inactive.
On to `CC(c1ccc(O)cc1)(c1ccc(O)cc1)c1ccc(O)cc1`, for which the half-maximal activity concentration (AC50) was 33.4 µM (active).
On to `O=C(N[C@H]1CN2CCC1CC2)c1cc2ccoc2cn1`, for which the compound was called inactive.
With `Cc1ccccc1[N+](=O)[O-]`, the result was inactive.
As to `CCOC(=O)C(O)(c1ccc(Cl)cc1)c1ccc(Cl)cc1`, the AC50 was 67.1 µM (active) and 17.8 µM (active).
Turning to `Oc1ccc(Cl)cc1Cl`, the compound was classed as inactive.
